Consider eleven molecules from PubChem BioAssay (Tox21).

Several values for one entry are separate records, joined by “and”; a condition that tells them apart may be missing. Identical values can stand only once. Inconclusive results are not listed. The source holds several records for some structures; these can differ, active in one and inactive in another. Activity calls are given as the source filed them. Unless noted, the call rests on the fitted dose curve; in most records, active means well fitted curve in the direction sought with a large enough effect in the repeat runs; inconclusive means weak or mixed curves; inactive means no such curve, though single readings can be large; an effect the other way counts as inactive or inconclusive. Starred links: 1 amine or outer side, 2 acyl side, 3 side chain; linkers in the order of their positions; H or OH if unused. Positions of bridges follow the written chain, without caps; N, C: chain ends. Non-standard residues stand in square brackets, D forms with d. Residues, ends and D or L forms follow the SMILES beside them. Chains are numbered I, II in the order given. Actinocin(9to1) = Cc1c2oc3c(C)ccc(C(=O)[*:1])c3nc-2c(C(=O)[*:2])c(N)c1=O; NMeV = CN[C@H](C(=O)O)C(C)C; Sar = CNCC(=O)O

A short description of assay [1]: qHTS assay to identify small molecule agonists of the peroxisome proliferator-activated receptor delta (PPARd) signaling pathway - cell viability counter screen (AID 743211). Further: nearly all actives have a fitted effect of over 55% in size. Further: potency means the concentration at half of the fitted maximal effect. As to conditions: PPARd-bla HEK293H viability, CellTiter-Glo luminescence, 17 h; series mostly up to 62.6 µM. The method in brief: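 Following 5 h plating at 37 C and 5% CO2, PPARd UAS-bla HEK293H cells took up test compounds for 17 h. Viability was quantified by luminescence 30 min after CellTiter-Glo addition at room temperature.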
(Quantitative high-throughput screening tests each substance at several concentrations.)

The target in assay [2] is Peroxisome proliferator-activated receptor delta (Homo sapiens) (UniProt Q03181). Briefly: qHTS assay to identify small molecule agonists of the peroxisome proliferator-activated receptor delta (PPARd) signaling pathway (AID 743212; calls by dose curve;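 further: HEK293H cells with PPARd UAS beta-lactamase reporter GeneBLAzer system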). As to conditions: HEK293H PPARd-UAS-bla, beta-lactamase FRET ratio, 17 h; series mostly up to 62.6 µM. The gist of the method:
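Beta-lactamase reporter read by fluorescence (LiveBLAzer B/G FRET, 2 h, room temperature). Test agents, in DMSO, incubated at 37 C with PPARd-bla HEK293H cells.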

The target is the same in assay [3]. Briefly: qHTS assay to identify small molecule antagonists of the peroxisome proliferator-activated receptor delta (PPARd) signaling pathway (AID 743215; active means well fitted inhibition curve with a large enough effect in the signal ratio in the repeat runs, not every such curve was filed as active; the % refers to the signal ratio;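 further: cells stimulated with agonist L165041 at 300 nM final during compound exposure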; further: potency means the concentration at half of the fitted maximal effect). Conditions: HEK293H PPARd-UAS-bla, beta-lactamase FRET ratio, antagonist, 17 h; series mostly up to 62 µM. The gist of the method: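 Fluorescence from cleaved LiveBLAzer B/G FRET substrate (2 h, room temperature) reports PPARd-driven beta-lactamase in HEK293H UAS-bla cells. Cells had been treated 17 h at 37 C with compound plus 300 nM final L165041.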

The nature of assay [4]: qHTS assay to identify small molecule antagonists of the farnesoid-X-receptor (FXR) signaling pathway - cell viability counter screen (AID 743221; active means well fitted cell-killing curve with a large enough effect in the repeat runs, not every such curve was filed as active; further: nearly all actives have a fitted effect of over 50% in size; further: potency means the concentration at half of the fitted maximal effect). Conditions: FXR-bla HEK293T viability, CellTiter-Glo luminescence, 16 h; series mostly up to 62.6 µM. The gist of the method:
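Compound effects on cell number were measured as CellTiter-Glo luminescence in HEK 293T cells expressing FXR-UAS-bla, after 16 h at 37 C with 50 uM CDCA (final).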

Assay [5] addresses Vitamin D3 receptor (Homo sapiens) (UniProt P11473). As to the kind of experiment: qHTS assay to identify small molecule agonists of the vitamin D receptor (VDR) signaling pathway (AID 743222; calls by dose curve). As to conditions: HEK293T VDR-UAS-bla, beta-lactamase FRET ratio, 16 h; series mostly up to 63.5 µM. The gist of the method: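 Following 4 h attachment at 37C, VDR-bla cells (2,000 per well) received DMSO-dissolved compounds or controls. After 16 h incubation, LiveBLAzer B/G FRET substrate was added and fluorescence read 2 h later at room temperature.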

The nature of assay [6]: qHTS assay to identify small molecule agonists of the farnesoid-X-receptor (FXR) signaling pathway - cell viability counter screen (AID 743218). Further: nearly all actives have a fitted effect of over 45% in size. Further: potency means the concentration at half of the fitted maximal effect. As to conditions: FXR-bla HEK293T viability, CellTiter-Glo luminescence, 16 h; series mostly up to 62.6 µM. The method in brief: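 Readout: CellTiter-Glo luminescence, 30 min RT, multiplexed after the FXR-bla FRET reading. HEK 293T FXR-UAS-bla cells received compound 5 h post-plating and were incubated 16 h at 37 C.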

In assay [7] the target is Vitamin D3 receptor (Homo sapiens) (UniProt P11473). As to the kind of experiment: qHTS assay to identify small molecule antagonists of the vitamin D receptor (VDR) signaling pathway (AID 743223; active means well fitted inhibition curve with a large enough effect in the signal ratio in the repeat runs, not every such curve was filed as active; the % refers to the signal ratio; further: potency means the concentration at half of the fitted maximal effect). Conditions: VDR-UAS-bla HEK293T, beta-lactamase FRET ratio, 16 h; series mostly up to 61 µM. The gist of the method:
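Beta-lactamase activity in VDR-bla cells is measured by FRET substrate fluorescence (2 h, room temperature) after cells spend 16 h at 37C with test compound and 3 nM final 1alpha,25-dihydroxyvitamin D3.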

Assay [8] deals with Bile acid receptor (Homo sapiens) (UniProt Q96RI1). As to the kind of experiment: qHTS assay to identify small molecule antagonists of the farnesoid-X-receptor (FXR) signaling pathway (AID 743217; active means well fitted inhibition curve with a large enough effect in the signal ratio in the repeat runs, not every such curve was filed as active; the % refers to the signal ratio; further: potency means the concentration at half of the fitted maximal effect). Conditions: HEK293T FXR-UAS-bla, beta-lactamase ratio, CDCA-stimulated, 16 h; series mostly up to 62.6 µM. The method in brief:
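FRET fluorescence after 2 h room-temperature LiveBLAzer loading gives the readout. Prior step: FXR-bla HEK 293T cells, seeded and incubated 5 h, received test compounds plus 50 uM final CDCA for 16 h at 37 °C.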

For assay [9] the target is unchanged. As to the kind of experiment: qHTS assay to identify small molecule agonists of the farnesoid-X-receptor (FXR) signaling pathway (AID 743220; active means well fitted activation curve with a large enough effect in the signal ratio in the repeat runs, not every such curve was filed as active; the % refers to the signal ratio). As to conditions: HEK293T FXR-UAS-bla, beta-lactamase FRET ratio, 16 h; series mostly up to 62.6 µM. The method in brief:
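FXR-UAS-bla HEK 293T cells carrying a UAS-driven beta-lactamase reporter were plated for 5 h at 37C/5% CO2, then exposed to DMSO-dissolved Tox21 10K compounds for 16 h at 37C. A LiveBLAzer B/G FRET substrate was loaded for 2 h at room temperature before fluorescence reading.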

The nature of assay [10]: qHTS assay to identify small molecule antagonists of the peroxisome proliferator-activated receptor delta (PPARd) signaling pathway - cell viability counter screen (AID 743213). Further: nearly all actives have a fitted effect of over 50% in size. Further: potency means the concentration at half of the fitted maximal effect. As to conditions: PPARd-bla HEK293H viability, CellTiter-Glo luminescence, 17 h; series mostly up to 62 µM. The method in brief:
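PPARd-bla HEK293H cells were treated with compounds plus agonist L165041 (300 nM final) for 17 h at 37 C. Viability was then read in the same wells by CellTiter-Glo luminescence after 30 min at room temperature.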

Bile acid receptor (Homo sapiens), sequence (Q96RI1 whole entry, looked up): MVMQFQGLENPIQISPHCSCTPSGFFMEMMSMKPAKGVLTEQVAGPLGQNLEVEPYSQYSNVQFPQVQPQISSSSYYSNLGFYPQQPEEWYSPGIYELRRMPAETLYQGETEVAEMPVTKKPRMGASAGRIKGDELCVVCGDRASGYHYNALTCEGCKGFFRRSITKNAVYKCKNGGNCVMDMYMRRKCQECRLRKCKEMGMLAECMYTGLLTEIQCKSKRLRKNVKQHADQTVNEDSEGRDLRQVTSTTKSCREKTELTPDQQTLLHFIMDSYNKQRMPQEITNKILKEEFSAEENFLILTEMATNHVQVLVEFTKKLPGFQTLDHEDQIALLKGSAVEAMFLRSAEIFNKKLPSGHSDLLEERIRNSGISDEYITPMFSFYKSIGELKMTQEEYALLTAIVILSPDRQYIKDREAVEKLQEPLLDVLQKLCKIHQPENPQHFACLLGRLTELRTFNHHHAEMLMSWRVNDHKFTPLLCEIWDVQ
Peroxisome proliferator-activated receptor delta (Homo sapiens), sequence (Q03181 whole entry, looked up): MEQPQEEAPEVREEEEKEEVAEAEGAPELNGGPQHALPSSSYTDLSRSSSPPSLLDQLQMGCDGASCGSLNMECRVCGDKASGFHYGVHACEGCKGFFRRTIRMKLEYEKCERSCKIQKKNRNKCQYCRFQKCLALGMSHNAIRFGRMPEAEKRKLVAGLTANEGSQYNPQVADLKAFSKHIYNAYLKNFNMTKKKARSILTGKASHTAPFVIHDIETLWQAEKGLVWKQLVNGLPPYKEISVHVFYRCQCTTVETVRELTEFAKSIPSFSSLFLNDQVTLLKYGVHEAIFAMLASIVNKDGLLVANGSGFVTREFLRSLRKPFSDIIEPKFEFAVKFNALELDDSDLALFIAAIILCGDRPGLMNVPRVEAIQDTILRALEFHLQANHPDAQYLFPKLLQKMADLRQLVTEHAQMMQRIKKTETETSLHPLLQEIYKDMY
Vitamin D3 receptor (Homo sapiens), sequence (P11473 whole entry, looked up): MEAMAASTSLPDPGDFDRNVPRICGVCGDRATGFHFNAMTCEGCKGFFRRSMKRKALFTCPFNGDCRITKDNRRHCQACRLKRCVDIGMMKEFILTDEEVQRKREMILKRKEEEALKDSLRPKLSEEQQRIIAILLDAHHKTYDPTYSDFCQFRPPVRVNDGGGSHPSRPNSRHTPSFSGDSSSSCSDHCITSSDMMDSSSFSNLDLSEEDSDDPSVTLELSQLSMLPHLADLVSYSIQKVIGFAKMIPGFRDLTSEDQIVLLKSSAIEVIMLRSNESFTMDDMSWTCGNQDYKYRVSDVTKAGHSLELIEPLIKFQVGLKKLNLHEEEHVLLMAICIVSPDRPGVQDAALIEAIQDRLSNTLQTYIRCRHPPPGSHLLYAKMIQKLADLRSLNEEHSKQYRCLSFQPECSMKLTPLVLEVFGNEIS

Take `Cc1c2oc3c(C)ccc(C(=O)N[C@@H]4C(=O)N[C@H](C(C)C)C(=O)N5CCC[C@H]5C(=O)N(C)CC(=O)N(C)[C@@H](C(C)C)C(=O)O[C@@H]4C)c3nc-2c(C(=O)N[C@@H]2C(=O)N[C@H](C(C)C)C(=O)N3CCC[C@H]3C(=O)N(C)CC(=O)N(C)[C@@H](C(C)C)C(=O)O[C@@H]2C)c(N)c1=O` (I: T[dV]P[Sar][NMeV] / II: T[dV]P[Sar][NMeV]; ester I:1-I:C, II:1-II:C; linker I:N-II:N via Actinocin(9to1)): the Potency was 26.8 µM (active) and inactive in assay [1]; 1.7 nM (active) and 11.9 nM (active) in assay [3]. The Potency result in assay [2], in assay [4] and in assay [5] was “inactive” each time.
In the case of `CCCC(=O)c1ccccc1`, the Potency result in assay [1], in assay [2], in assay [3], in [6], in assay [4] and in assay [5] was “inactive” throughout. Further, in [7], the Potency result was “inactive”.
For `NC(=Nc1ccccc1)Nc1ccccc1`, the Potency result in assay [1], in assay [2], in [3], in [6] and in assay [4] was “inactive” each time.
For `Cc1ccc(S(=O)(=O)Oc2ccc(N=Nc3ccc(-c4ccc(N=Nc5c(O)ccc6cc(S(=O)(=O)O)cc(S(=O)(=O)O)c56)c(C)c4)cc3C)cc2)cc1`, the Potency result in assay [1], in assay [2], in assay [3], in assay [8], in assay [6] and in assay [9] was “inactive” throughout. For the same molecule, the Potency entry in [4] and in assay [7] was “inactive” in each case.
Take `CCCCCCCCCCCCc1ccccc1O`: the Potency is 13.6 µM (active) and 34.7 µM (active) in assay [1]; 24.2 µM (active) and 21.9 µM (active) in assay [10]; 49 µM (active) in assay [8]; 17.2 µM (active) and 30.9 µM (active) in assay [6]; 43.1 µM (active) and 43.6 µM (active) in [4]; 15.3 µM (active) and 19.5 µM (active) in [7].
With `Nc1cc(Cl)c(-c2cc(Cl)c(N)cc2Cl)cc1Cl`, the Potency in assay [1] is 48.9 µM (active) and 43.6 µM (active); in assay [10], 24.5 µM (active); in assay [6], 43.6 µM (active) and 12.3 µM (active); in [4], 38.9 µM (active); in [7] it was 54.9 µM (active). Moreover, the Potency entry in assay [2] was “inactive”.
Turning to `COc1ccc(Cc2cnc(N)nc2N)cc1OC`, the Potency result in [1], in assay [2], in [3], in [8], in assay [6] and in [9] was “inactive” in each case. The Potency result in assay [4], in assay [5] and in [7] was “inactive” each time.
Turning to `CCN(CC)C(=S)SSC(=S)N(CC)CC`, the Potency in assay [1] was 110 nM (active) and 44.7 nM (active) and 150 nM (active); in assay [10], 123 nM (active) and 39.8 nM (active) and 150 nM (active); in assay [3] it was 87.1 nM (active); in assay [6] it was 91.5 nM (active); in assay [4] it was 222 nM (active) and 188 nM (active).
Turning to `C=CC(=O)OCCCCCCOC(=O)C=C`, in [1], the Potency is 49.6 µM (active). The Potency entry in [10], in assay [8], in [6] and in assay [4] was “inactive” throughout.
For `CC(C)C(=O)c1c(C(C)C)nn2ccccc12`, the Potency result in assay [1], in assay [10], in assay [3], in assay [8], in assay [6] and in [9] was “inactive” in each case. Also, the Potency entry in assay [4] and in assay [7] was “inactive” throughout.
Turning to `COC(=O)[C@H]1[C@H]2C[C@@H]3c4[nH]c5cc(OC)ccc5c4CCN3C[C@H]2C[C@@H](OC(=O)c2cc(OC)c(OC)c(OC)c2)[C@@H]1OC`, the Potency in assay [1] is 17.9 µM (active); in assay [10] it was 17.9 µM (active); in assay [6], 22500 nM (active). Further, the Potency entry in assay [3] and in assay [4] was “inactive” each time.
